One sequence from article PMC7862700, “An all-to-all approach to the identification of sequence-specific readers for epigenetic DNA modifications on cytosine” can be followed below.

Common to all, as to test: DAPPL (digital affinity profiling via proximity ligation, sequencing); 10 mM Tris-HCl pH 7.5, 50 mM NaCl, 1 mM DTT, 4% glycerol, room temperature, 30 min; GST-TFs on glutathione beads, 16-mer random dsDNA library, 0.1% formaldehyde crosslink after washing; high values mean tight binding
Common to all, as to conditions: protein: recombinant; tags: N-terminal GST; dsDNA, one strand shown

The target in experiment [1] is T1, FLI1 (Homo sapiens, UniProt Q01543 1-452).
T1 sequence: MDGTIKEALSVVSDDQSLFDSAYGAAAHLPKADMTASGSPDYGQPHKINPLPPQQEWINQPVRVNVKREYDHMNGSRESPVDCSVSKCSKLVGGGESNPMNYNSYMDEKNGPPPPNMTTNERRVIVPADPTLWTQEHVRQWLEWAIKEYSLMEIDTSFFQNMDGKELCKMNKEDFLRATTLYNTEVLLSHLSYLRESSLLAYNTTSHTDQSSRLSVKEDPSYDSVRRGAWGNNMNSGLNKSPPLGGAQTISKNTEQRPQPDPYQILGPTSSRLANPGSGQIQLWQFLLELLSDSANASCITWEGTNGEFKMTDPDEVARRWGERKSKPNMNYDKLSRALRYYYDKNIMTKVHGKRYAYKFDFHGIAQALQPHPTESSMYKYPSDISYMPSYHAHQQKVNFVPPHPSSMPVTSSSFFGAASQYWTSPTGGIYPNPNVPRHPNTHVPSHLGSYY
In a few lines: (§1)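 After expression in yeast as GST fusions, human transcription factors were bound to glutathione beads, DNA-barcoded and mixed with a tag-only sample. The pools were incubated with 200 nmole of a 16-mer random double-stranded DNA library in Tris/NaCl/DTT/glycerol buffer (30 min, room temperature), washed and crosslinked with 0.1% formaldehyde. Proximity ligation with BsaI/T4 ligase ran for 1 h at 37 °C, before PCR amplification and sequencing on an Illumina NextSeq500. Binding signal is a hexamer's read frequency for a factor divided by its frequency for the tag-only sample.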

Experiment [2] has as its target T2, ELK1 (Homo sapiens, UniProt P19419 1-428).
T2 sequence: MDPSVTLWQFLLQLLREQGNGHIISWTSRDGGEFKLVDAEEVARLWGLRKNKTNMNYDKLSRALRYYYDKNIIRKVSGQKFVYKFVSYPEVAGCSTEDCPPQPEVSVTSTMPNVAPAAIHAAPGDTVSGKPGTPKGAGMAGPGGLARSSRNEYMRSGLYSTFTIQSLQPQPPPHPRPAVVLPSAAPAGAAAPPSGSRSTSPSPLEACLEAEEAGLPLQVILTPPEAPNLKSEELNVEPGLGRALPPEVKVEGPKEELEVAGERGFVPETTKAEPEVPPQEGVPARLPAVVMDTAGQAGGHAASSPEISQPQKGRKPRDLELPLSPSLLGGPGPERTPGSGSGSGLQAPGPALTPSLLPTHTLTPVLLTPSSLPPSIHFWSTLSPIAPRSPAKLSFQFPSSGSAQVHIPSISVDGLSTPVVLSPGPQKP
The procedure, abridged: as §1

The target in experiment [3] is T3, GABPA (Homo sapiens, UniProt Q06546 1-454).
T3 sequence: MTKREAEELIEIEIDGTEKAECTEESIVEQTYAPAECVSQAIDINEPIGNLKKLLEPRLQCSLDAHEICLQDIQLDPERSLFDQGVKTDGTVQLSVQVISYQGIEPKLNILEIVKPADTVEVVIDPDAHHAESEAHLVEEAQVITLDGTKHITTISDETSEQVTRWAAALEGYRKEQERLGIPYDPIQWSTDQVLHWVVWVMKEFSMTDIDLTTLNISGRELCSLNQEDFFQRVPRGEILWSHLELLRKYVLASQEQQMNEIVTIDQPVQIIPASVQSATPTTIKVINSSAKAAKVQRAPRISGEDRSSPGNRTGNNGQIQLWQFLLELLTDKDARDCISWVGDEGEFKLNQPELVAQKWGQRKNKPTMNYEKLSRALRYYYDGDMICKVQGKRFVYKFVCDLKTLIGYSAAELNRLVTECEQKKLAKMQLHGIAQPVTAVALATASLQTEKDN
In a few lines:
as §1

Experiment [4] deals with T4, ERG (Homo sapiens, UniProt P11308 1-479).
T4 sequence: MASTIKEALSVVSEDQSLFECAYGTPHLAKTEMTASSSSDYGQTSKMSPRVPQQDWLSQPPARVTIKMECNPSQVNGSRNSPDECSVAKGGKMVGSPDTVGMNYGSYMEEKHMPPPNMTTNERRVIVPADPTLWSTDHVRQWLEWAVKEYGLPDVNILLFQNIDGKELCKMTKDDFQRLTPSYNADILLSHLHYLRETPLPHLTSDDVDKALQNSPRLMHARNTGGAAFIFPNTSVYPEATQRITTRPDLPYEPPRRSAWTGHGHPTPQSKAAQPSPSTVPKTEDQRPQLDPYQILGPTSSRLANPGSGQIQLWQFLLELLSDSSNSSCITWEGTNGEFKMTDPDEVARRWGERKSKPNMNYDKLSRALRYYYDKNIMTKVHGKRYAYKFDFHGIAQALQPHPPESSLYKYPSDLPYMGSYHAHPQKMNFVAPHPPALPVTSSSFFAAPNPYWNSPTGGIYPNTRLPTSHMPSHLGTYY
In a few lines: as §1

The target of experiment [5] is ELF1 (Homo sapiens, UniProt P32519 1-619). The procedure, abridged:
as §1

Experiment [6] has as its target T5, EHF (Homo sapiens, UniProt Q9NZC4 1-300).
T5 sequence: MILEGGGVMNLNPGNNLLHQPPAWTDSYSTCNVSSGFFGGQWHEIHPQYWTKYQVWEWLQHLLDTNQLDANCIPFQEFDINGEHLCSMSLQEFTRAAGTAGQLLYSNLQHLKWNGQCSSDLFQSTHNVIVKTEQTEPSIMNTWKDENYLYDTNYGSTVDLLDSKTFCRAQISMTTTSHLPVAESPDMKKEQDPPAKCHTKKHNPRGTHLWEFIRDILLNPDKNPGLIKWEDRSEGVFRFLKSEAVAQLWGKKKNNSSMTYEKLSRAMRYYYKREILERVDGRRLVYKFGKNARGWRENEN
In a few lines:
as §1

Experiment [7] has as its target SPI1 (Homo sapiens, UniProt P17947 1-270). The procedure, abridged:
as §1

For experiment [8], the target named is SPIB (Homo sapiens, UniProt Q01892 1-262). In a few lines: as §1
Experiment [9] has as its target ETV5 (Homo sapiens, UniProt P41161 1-510). The procedure, abridged:
as §1

Experiment [10] concerns the target T6, SPIC (Homo sapiens, UniProt Q8N5J4 1-248).
T6 sequence: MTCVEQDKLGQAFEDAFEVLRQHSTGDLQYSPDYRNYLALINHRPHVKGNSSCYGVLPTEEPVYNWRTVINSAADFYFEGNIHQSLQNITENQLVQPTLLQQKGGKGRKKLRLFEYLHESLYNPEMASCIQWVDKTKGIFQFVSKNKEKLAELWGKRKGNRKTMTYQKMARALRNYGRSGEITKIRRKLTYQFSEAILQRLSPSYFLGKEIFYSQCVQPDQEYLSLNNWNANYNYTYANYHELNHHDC
In a few lines:
as §1

Experiment [11] deals with ELF4 (Homo sapiens, UniProt Q99607 1-663). In a few lines:
as §1

For experiment [12], the target named is ETV1 (Homo sapiens, UniProt P50549 1-477). The procedure, abridged: as §1
Experiment [13] concerns the target T7, ETS2 (Homo sapiens, UniProt P15036 1-469).
T7 sequence: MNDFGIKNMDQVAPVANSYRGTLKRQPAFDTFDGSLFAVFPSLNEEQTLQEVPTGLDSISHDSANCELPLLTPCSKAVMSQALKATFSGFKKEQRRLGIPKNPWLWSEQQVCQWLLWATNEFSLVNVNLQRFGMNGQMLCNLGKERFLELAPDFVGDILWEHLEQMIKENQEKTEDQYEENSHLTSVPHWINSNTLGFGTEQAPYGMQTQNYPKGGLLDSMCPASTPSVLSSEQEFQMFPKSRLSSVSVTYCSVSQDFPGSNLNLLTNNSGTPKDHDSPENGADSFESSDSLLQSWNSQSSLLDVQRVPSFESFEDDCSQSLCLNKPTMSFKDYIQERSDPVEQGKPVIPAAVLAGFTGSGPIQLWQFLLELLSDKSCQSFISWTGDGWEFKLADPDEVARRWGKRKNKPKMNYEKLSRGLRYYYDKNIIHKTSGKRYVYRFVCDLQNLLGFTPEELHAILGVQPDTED
The procedure, abridged: as §1

The target in experiment [14] is T8, ELF5 (Homo sapiens, UniProt Q9UKW6-2 1-255).
T8 sequence: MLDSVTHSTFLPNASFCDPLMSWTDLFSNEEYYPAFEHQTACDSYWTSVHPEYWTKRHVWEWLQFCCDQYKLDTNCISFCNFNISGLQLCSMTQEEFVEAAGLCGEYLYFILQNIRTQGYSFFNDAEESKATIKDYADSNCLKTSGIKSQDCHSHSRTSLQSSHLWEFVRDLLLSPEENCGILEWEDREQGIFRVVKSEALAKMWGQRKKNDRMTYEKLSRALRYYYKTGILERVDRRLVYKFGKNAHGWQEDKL
In a few lines:
as §1

Experiment [15] concerns the target T9, ETV3 (Homo sapiens, UniProt P41162-2 1-143).
T9 sequence: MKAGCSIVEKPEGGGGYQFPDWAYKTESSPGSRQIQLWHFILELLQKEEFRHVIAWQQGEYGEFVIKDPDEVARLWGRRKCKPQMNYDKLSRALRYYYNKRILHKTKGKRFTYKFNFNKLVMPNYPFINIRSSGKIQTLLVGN
The procedure, abridged: as §1

Chain of ELF1 (P32519 whole entry): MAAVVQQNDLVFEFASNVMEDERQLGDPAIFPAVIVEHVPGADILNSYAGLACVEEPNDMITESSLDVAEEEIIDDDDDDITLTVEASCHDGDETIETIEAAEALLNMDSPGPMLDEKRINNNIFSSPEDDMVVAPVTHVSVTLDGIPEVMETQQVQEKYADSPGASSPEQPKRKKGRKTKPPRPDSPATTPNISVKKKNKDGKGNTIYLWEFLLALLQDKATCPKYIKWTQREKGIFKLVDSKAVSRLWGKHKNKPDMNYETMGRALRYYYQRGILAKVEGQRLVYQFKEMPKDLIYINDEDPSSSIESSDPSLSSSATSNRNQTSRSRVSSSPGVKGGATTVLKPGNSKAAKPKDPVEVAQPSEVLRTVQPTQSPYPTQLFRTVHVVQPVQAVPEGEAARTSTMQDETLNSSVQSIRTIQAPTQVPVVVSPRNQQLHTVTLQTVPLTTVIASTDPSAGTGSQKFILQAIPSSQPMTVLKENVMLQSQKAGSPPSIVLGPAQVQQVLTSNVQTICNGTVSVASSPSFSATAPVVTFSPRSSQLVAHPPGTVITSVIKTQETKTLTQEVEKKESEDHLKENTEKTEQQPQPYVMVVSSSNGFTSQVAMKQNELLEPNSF
Chain of ETV5 (P41161 whole entry): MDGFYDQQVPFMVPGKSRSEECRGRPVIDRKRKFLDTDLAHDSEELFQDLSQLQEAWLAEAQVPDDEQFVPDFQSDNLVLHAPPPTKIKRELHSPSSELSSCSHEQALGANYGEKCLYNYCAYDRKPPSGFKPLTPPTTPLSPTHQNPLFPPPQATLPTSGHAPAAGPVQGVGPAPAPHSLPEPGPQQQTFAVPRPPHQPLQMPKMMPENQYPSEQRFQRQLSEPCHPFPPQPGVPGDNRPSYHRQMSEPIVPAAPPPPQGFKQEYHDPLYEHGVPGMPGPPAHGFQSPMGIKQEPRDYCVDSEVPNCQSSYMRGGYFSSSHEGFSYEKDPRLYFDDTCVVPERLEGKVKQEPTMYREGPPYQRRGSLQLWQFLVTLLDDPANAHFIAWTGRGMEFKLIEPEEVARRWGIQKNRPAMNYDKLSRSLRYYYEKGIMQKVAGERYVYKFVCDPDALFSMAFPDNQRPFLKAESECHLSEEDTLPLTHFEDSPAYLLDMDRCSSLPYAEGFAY
Chain of ELF4 (Q99607 whole entry): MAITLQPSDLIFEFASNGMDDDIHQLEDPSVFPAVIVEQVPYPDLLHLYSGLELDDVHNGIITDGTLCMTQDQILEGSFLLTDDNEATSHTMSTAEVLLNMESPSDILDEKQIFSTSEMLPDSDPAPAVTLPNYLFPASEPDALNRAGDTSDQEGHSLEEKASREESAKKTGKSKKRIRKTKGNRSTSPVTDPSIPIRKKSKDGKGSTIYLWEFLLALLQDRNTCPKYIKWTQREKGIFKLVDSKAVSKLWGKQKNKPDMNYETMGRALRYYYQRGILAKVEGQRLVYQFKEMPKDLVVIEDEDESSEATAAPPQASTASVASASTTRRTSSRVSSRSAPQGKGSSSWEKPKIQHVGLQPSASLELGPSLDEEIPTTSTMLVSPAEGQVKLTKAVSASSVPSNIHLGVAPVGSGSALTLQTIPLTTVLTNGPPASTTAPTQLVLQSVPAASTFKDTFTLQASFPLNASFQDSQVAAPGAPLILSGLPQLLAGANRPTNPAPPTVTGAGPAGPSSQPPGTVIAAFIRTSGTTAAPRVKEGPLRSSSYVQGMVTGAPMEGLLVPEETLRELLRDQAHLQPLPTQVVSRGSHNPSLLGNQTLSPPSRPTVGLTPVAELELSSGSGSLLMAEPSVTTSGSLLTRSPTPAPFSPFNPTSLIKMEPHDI
Chain of SPIB (Q01892 whole entry): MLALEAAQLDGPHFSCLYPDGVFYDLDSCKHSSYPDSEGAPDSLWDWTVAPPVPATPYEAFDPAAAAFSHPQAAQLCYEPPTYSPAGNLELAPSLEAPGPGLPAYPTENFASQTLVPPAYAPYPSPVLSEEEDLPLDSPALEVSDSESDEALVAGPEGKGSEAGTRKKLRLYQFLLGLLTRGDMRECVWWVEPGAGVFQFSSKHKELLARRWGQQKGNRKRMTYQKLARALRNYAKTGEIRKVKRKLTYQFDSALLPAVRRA
Chain of ETV1 (P50549 whole entry): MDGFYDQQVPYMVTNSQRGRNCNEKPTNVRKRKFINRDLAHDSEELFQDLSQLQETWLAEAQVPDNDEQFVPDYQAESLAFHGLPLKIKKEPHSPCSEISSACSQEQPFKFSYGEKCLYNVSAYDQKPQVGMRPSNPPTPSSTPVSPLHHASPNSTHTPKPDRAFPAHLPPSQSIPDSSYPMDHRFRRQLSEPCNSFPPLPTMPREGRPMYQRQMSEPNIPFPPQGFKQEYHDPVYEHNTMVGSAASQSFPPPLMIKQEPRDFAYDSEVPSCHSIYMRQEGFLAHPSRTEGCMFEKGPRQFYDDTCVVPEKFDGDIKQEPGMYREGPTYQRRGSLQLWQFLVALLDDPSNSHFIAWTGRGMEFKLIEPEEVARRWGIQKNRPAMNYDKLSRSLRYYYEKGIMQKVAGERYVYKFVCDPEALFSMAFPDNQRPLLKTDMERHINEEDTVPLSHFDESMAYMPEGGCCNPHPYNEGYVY

For AAGGGT, the binding signal is 1 fold enrichment (6-mer frequency, TF over GST control) in experiment [1]; 1.01 fold enrichment (6-mer frequency, TF over GST control) in experiment [2]; 1.01 fold enrichment (6-mer frequency, TF over GST control) in experiment [3]; 1 fold enrichment (6-mer frequency, TF over GST control) in [4]; 1.01 fold enrichment (6-mer frequency, TF over GST control) in [5]; 1.01 fold enrichment (6-mer frequency, TF over GST control) in experiment [6]. Moreover, the binding signal in experiment [7] was 1.05 fold enrichment (6-mer frequency, TF over GST control); in [8], 1.04 fold enrichment (6-mer frequency, TF over GST control); in [9] it was 1.05 fold enrichment (6-mer frequency, TF over GST control); in experiment [10] it was 1.08 fold enrichment (6-mer frequency, TF over GST control); in experiment [11], 1.01 fold enrichment (6-mer frequency, TF over GST control); in experiment [12] it was 1.05 fold enrichment (6-mer frequency, TF over GST control). The binding signal was 1.07 fold enrichment (6-mer frequency, TF over GST control) in [13]; 1.04 fold enrichment (6-mer frequency, TF over GST control) in experiment [14]; 1.05 fold enrichment (6-mer frequency, TF over GST control) in [15].
